BAZ2B inh – inhibitors of human BAZ2B bromodomain; Q9UIF8; AlphaScreen BAZ2B-H3K14Ac peptide displacement; Potency, µM (series often up to 114 µM), for the others: at the highest dose activity change, negative = inhibition, actives largely listed as inhibitors; 360,000 tested, 4.4% active; AID 504333; also: % is scaled to controls: 0 for no effect and ±100 for the full control effect; nearly all actives have a fitted effect of over 60% in size
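BAZ2B 50 nM plus b-H3(5-23)K14Ac 50 nM, PBS pH 7.4/0.01% Tween-20, 30 min RT; compound added (max 110 uM), 30 min RT; streptavidin donor/Ni-chelate acceptor beads 10 ug/mL final, 20 min dark; AlphaScreen read.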
Sfp inh – blocks B. subtilis Sfp PPTase activity; Q9F4F7; Biochemical Sfp PPTase activity, qHTS; Potency, µM, for the others: largest response in the series, negative = inhibition, usual class: inhibitors; 310,000 tested, 3.5% active; AID 1490;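 also: the enzyme is Sfp with the accession as filed and its product quenches rhodamine fluorescence; 0% = enzyme reaction without inhibitor and -100% = no enzyme wells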
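After 15 min at room temperature with compound, 15 nM Sfp received 5 uM rhodamine-CoA plus 12.5 uM BHQ-2-ybbR (50 mM Hepes pH 7.6, 10 mM MgCl2). Rate came from the fluorescence difference over 30 min, ex 525/em 598 nm.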
HP1b binding inh – blocks HP1-beta chromodomain binding to methylated histone tails | 390,000 tested, 0.56% active | AlphaScreen HP1-beta / biotin-H3K9me3 peptide binding | Potency, µM (doses to about 114 µM), for inactives: at the highest dose activity change, negative = inhibition, usual class: inhibitors; also: nearly all actives have a fitted effect of over 70% in size
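HP1-beta protein (50 nM final) preincubated 30 min at room temperature with biotinylated H3(1-18)K9me3 peptide (50 nM) in PBS pH 7.4, 0.01% Tween-20, then compound added for 30 min. AlphaScreen streptavidin donor/nickel chelate acceptor beads (10 ug/mL final), 30 min dark, luminescence read.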
G9a inh – inhibitors of human histone lysine methyltransferase G9a; Potency, µM (highest dose often 102 µM), for the others: at the top dose activity, negative = inhibition, usual class: inhibitors; AID 504332; G9a H3K9 monomethylation, AlphaScreen, 2 h; Q96KQ7; 350,000 tested, 8.8% active; also: % is scaled to controls: 0 for no effect and ±100 for the full control effect; nearly all actives have a fitted effect of over 75% in size
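Chemiluminescent proximity detection of H3K9 monomethylation, read after 10 min bead incubation in the dark. Reaction: 20 nM G9a, 500 nM biotin-H3K9 peptide, 20 uM SAM cofactor, 2 h, room temperature, following 15 min enzyme-compound preincubation.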
JMJD2A Tudor – blocks the human JMJD2A Tudor domain. 390,000 tested, 4.4% active. O75164. Potency, µM (top dose mostly 114 µM), without a hit: at the highest dose activity change, negative = inhibition, most hits filed as inhibitors. AlphaScreen JMJD2A-Tudor / H3K4me3 peptide binding; also: % is scaled to controls: 0 for no effect and ±100 for the full control effect; nearly all actives have a fitted effect of over 50% in size
Starred values were filed as active, the others as inactive; ? = inconclusive; · = not tested or not shown; [ ] = another dose, or the depositor's remark. This is a sample that favours compounds with a hit; in the whole collection about 12% have one here. Calls follow the shape of the dose curve; as a rule, active = well fitted curve in the direction sought with a large enough effect; inconclusive = small, poorly fitted or top-dose-only effect, or another doubt; inactive = no such curve, though single readings can be large; an effect the other way counts as inactive or inconclusive. Potency is read from the fitted curve at half-maximal effect.

SMILES	BAZ2B inh	Sfp inh	HP1b binding inh	G9a inh	JMJD2A Tudor
COc1ccc(NC(=O)Nc2sc(=S)n(C)c2C)cc1	-37%	20µM*	-22%	50µM*	-16%
Cc1ccc2c(=O)cc(C(=O)Nc3ccc(S(=O)(=O)N4CCCCCC4)cc3)oc2c1	1%	·	8%	1%[59 µM]	-14%
Cc1cccc(N2CCN(C(=O)C3CCN(c4nnc(-n5cccc5)s4)CC3)CC2C)c1 (centres undefined)	?	-13%	-4%	50µM*	?
CCOc1ccc(Nc2cc(C)nc3nc(C)nn23)cc1	0%	-1%	4%	89µM*	-12%
O=C1c2nc3cc(-c4ccco4)[nH]n3c(=O)c2CN1Cc1ccccc1	?	20µM*	29%	?	-12%
Nc1ccc2c(c1)OCCOCCOCCOCCOCCO2	-11%	-8%	50%	14µM*	-4%
COc1cc(C)c(NC(=S)NCCCN2CCOCC2)cc1OC	-19%	-25%	26%	35µM*	-3%[57.1 µM]
O=C1C=C(O)c2cccc(O)c2C1=O	?	-6%	12%	-139%[59 µM]	?
NC(=O)CC(NC(=O)c1ccc(Br)cc1)c1ccc(NC2CCCCC2)c([N+](=O)[O-])c1 (centres undefined)	-6%	4%	33%	·	-11%
CCOC(=O)Cc1csc(NC(=O)c2ccc(Br)o2)n1	?	9%	24%	9%	-16%
Cc1ccc(N/N=C2/CCCNC2=O)cc1	2%	1%	?	25µM*	?
COc1ccc(OCC2c3cc(OC)c(OC)cc3CCN2C(=O)c2ccc(F)cc2)cc1 (centres undefined)	?	·	6%	?	?
CC(=O)c1ccc(N2CCN(C(=O)C3(S(=O)(=O)c4ccc(Cl)cc4)CC3)CC2)cc1	?	14%	7%	-25%[59 µM]	-7%
CO[C@H]1COC(=O)[C@H]2CCCN2C(=O)C/C=C\[C@@H](C)[C@H](OC)COC(=O)C/C=C\[C@@H]1C	·	6%	·	·	·
COCC(C)NC(=O)c1cnn2c(C(F)F)cc(-c3ccccc3)nc12 (centres undefined)	0%	·	21%	0%[59 µM]	-7%
COc1ccc(-c2oc3ccc(N4CCOCC4)cc3c2C#CC2(O)CCCCC2)cc1	·	·	45%	·	-11%
Cc1c(C(=O)O)c(O)cc2c1C(=O)c1c(O)c([C@H]3O[C@H](CO)[C@@H](O)[C@H](O)[C@H]3O)c(O)c(O)c1C2=O	·	?	·	7.1µM*	·
COc1ccc(Nc2nc3ccccc3nc2NS(=O)(=O)c2cccs2)c(OC)c1	-15%	16%	33%	?	-20%
CN(Cc1cccs1)C(=O)CCc1c[nH]c2ccccc12	-32%	5%	14%	-24%	-29%
Cc1onc(-c2c(Cl)cccc2Cl)c1C(=O)N1CCOCC1	79µM*	14%	21%	-1%	-8%
COc1ccc(NC2CCCN(C(=O)CCn3cccn3)C2)cc1 (centres undefined)	-20%	17%	18%	-1%	-16%
CC(=O)c1c(C)[nH]c(C(=O)OCC(=O)Nc2ccc(Cl)c(S(=O)(=O)N(C)C)c2)c1C	71µM*	3%	23%	·	-25%
CCC(C)[C@H]1CNCCN1CCc1cc(C(F)(F)F)cc(C(F)(F)F)c1 (some centres undefined)	50µM*	·	26%	-19%[2.33 µM]	-35%
O=C(Nc1ccccc1N1CCCC1)c1ccc2c(c1)OCO2	-39%	0%	22%	45µM*	-17%[57.1 µM]
COCCN(C(=O)COC(=O)C1CCC(C(C)(C)C)CC1)c1c(N)n(Cc2ccccc2)c(=O)[nH]c1=O (centres undefined)	1%	·	21%	32µM*	-15%
SMILES	BAZ2B inh	Sfp inh	HP1b binding inh	G9a inh	JMJD2A Tudor
COc1ccc(OC)c2sc(N3CCN(C(=O)c4ccc5c(c4)CCCC5)CC3)nc12	40µM*	·	?	?	?
CCOc1ccccc1N=NC1C(=O)N(C(N)=S)N=C1C (centres undefined)	7%	-25%	-3%	50µM*	-4%
Cc1ccc(NC(=O)C2CCN(S(=O)(=O)c3ccc4[nH]c5c(c4c3)CCCCC5)CC2)cc1	-14%	·	27%	-36%[59 µM]	-22%
Nc1ccc(S(=O)(=O)Nc2ccc(C(=O)c3ccccc3)cc2)cc1	-11%	0%	19%	·	-19%
Cc1ccc(S(=O)(=O)N2CCOCC2)cc1NC(=O)COC(=O)CNC(=O)c1ccc(C(C)(C)C)cc1	-28%	14%	11%	50µM*	-20%
NC(=O)c1cc2nc(-c3ccco3)cc(C(F)(F)F)n2n1	-1%	-6%	28%	?	-1%
CCOc1ccccc1C(=O)Nc1cc(-c2nc3cccnc3s2)ccc1C	32µM*	·	4%	10µM*	?
Cc1ccc(C2Nc3ccc4ccccc4c3C3=C2C(=O)CC(C)(C)C3)o1 (centres undefined)	-7%	0%	17%	?	-31%
O=C(O)c1cccc(-c2ccc(/C=N/NC(=O)C3COc4ccccc4O3)o2)c1 (centres undefined)	?	28µM*	8%	40µM*	-16%
CCOC(=O)/C=C1/SCC(=O)N1CC(=O)Nc1ccc2c(c1)CCC2	·	·	21%	·	-20%
Cc1ccc(C(=O)c2cn(CC(=O)NC3CCCCC3)c3nc(C)ccc3c2=O)cc1	8%[57.1 µM]	·	13%	-10%[59 µM]	-26%
CCN(CC)C(=O)CC(c1ccc(F)cc1)c1ccco1 (centres undefined)	-26%	-28%	20%	14µM*	-7%
N#Cc1c(N2CCN(c3ccc(F)cc3)CC2)nc(N)c2c(N)nc3c(c12)CC(=O)N3C1CC1	?	4%	-19%	?	-29%
CCOc1ccccc1OCCOCCOc1ccccc1[N+](=O)[O-]	-1%	-6%	59%	4%[59 µM]	9%[57.1 µM]
CCCC(=O)c1ccc(O)cc1O	7%	9%	·	35%	·
O=C(N/N=C/C=C\c1ccccc1[N+](=O)[O-])c1cccs1	-6%	4%	44%	17%[59 µM]	-24%
CC(=O)C1=C(C)NC(SCC(N)=O)=C(C#N)C1c1sccc1C (centres undefined)	0%	-2%	30%	-25%[59 µM]	?
Oc1c(CN2CCOCC2)cc(CN2CCOCC2)cc1CN1CCOCC1	·	·	21%	·	-12%
CCOC(=O)Cn1c(=O)c2c(nc3n2CCN3c2ccc(CC)cc2)n(C)c1=O	31%	·	82%	8%[59 µM]	28%
O=C(CSc1nc2ccccc2s1)NCCOc1ccc(Cl)cc1	5%[57.1 µM]	-10%	38%	19%[12.7 µM]	11%
C=CCOc1ccc(/C=C/C(=O)N2CCCN(S(=O)(=O)c3c(C)noc3C)CC2)cc1	-5%	·	19%	45µM*	-6%
CCOc1cc(N2CCOCC2)c(OCC)cc1NC(=O)COC(=O)C1CCCN1S(=O)(=O)c1ccccc1F (centres undefined)	-38%	·	3%	19%[12.7 µM]	-34%
C=CCn1c(-c2ccc(Cl)cc2)c[nH]c1=S	-27%	3%	9%	1.4µM*	25µM*
COc1cccc(/C=N/NC(=O)c2ccc(=O)[nH]n2)c1O	50µM*	13%	49%	-4%	79µM*

Compound activity from PubChem BioAssay.
